STK33 inh: human STK33 kinase inhibition. Q9BYT3. ADP-Glo luminescence, MBP substrate. inhibition, % at 12.5 µM. actives 0.44% (n = 27,000). AID 2322; in the data active = inhibition above about 20%; inconclusive = no clear call, values can overlap the other calls
Target sequence (Q9BYT3 whole entry, looked up): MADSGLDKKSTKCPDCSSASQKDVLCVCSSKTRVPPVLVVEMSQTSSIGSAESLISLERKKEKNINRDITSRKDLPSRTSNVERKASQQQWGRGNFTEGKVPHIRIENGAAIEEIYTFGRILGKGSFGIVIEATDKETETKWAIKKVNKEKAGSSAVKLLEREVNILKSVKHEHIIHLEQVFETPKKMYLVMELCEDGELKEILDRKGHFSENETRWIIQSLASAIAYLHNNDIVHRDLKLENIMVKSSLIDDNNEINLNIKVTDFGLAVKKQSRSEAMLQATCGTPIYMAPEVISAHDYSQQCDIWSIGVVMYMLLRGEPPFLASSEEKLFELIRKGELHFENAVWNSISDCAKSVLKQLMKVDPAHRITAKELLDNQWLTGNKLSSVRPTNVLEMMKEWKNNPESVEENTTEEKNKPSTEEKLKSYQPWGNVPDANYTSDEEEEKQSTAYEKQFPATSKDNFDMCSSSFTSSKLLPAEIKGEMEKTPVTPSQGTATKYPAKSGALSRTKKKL
PD-1 reversal: activators reversing PD-1 mediated T-cell inhibition; primary human CD4 T cells, PD-L1 beads, CellTiter-Glo 96 h; activation, % (concentration not given with the values); 29,000 tested, under 10 active; AID 2316; call rule not given here;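 note: 0% = median vehicle wells and 100% = positive control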
NOMO-1 viab: STK33 inhibitor candidate reducing NOMO-1 cell viability. NOMO-1 AML viability, CellTiter-Glo luminescence, 72 h. inhibition, % (no concentration beside the values). actives 7.5% (n = 37,000). AID 2330; in the data active = inhibition above about 80%; inconclusive = no clear call, values can overlap the other calls
The depositor's hits bear a star; ? = inconclusive; . = not tested or not shown. Many of the other results were omitted from the sample, so hits are more common in it than they were.

SMILES	STK33 inh	PD-1 reversal	NOMO-1 viab
O=C(Cn1ncc2ccccc2c1=O)Nc1cccc([N+](=O)[O-])c1	-3	3	-7
CCC(C)CCCCCCCCC1CC(=O)NC(CCC(N)=O)C(=O)NC(CC(C)C)C(=O)NC(CC(C)C)C(=O)NC(C(C)C)C(=O)NC(CC(=O)O)C(=O)NC(CC(C)C)C(=O)NC(C(C)C)C(=O)O1 (stereo unspecified)	-8	1	111*
C[C@H]1CN([C@@H](C)CO)C(=O)c2cccc(NC(=O)c3nc4ccccc4s3)c2O[C@@H]1CN(C)Cc1ccc(Oc2ccccc2)cc1	.	3	23
CC(C)(C)c1cc(/C=C(\C#N)C(N)=S)cc(C(C)(C)C)c1O	12	.	118*
COc1ccc(NC(=O)CSc2nc3c(c(-c4cccs4)c2C#N)CCCC3)cc1	3	.	37
O=C(CCCCc1ccc(O)cc1)CCc1ccc(O)cc1	1	-1	104*
O=C(c1cc2nc(-c3ccco3)cc(C(F)(F)F)n2n1)N(Cc1ccccc1)Cc1ccccc1	.	3	74
CC(C)NC(=O)Nc1ccc2c(c1)CC(=O)N([C@@H](C)CO)C[C@@H](C)[C@@H](CN(C)Cc1ccc(C(F)(F)F)cc1)O2	0	-1	-1
C[C@@H]1CN([C@H](C)CO)C(=O)c2cccc(NC(=O)CCCCCC(=O)Nc3ccccc3N)c2O[C@@H]1CN(C)Cc1ccncc1	.	3	17
CC1(C)CC[C@]2(C(=O)O[C@@H]3O[C@H](CO)[C@@H](O)[C@H](O)[C@H]3O)CC[C@]3(C)C(=CCC4[C@@]5(C)CC[C@H](O[C@@H]6O[C@H](C(=O)O)[C@@H](O)[C@H](O)[C@H]6O)C(C)(C)C5CC[C@]43C)C2C1 (stereo partly specified)	-5	0	115*
COc1c(O[C@@H]2O[C@H](CO)[C@@H](O)[C@H](O)[C@H]2O)cc2oc(-c3ccc(O)cc3)cc(=O)c2c1O	19	0	84*
CCOC(=O)c1cnc(S/C=C/C(=O)c2ccc(C)cc2)nc1N	2	-48	120*
C[C@@H]1CN([C@@H](C)CO)C(=O)c2cccc(NC(=O)Nc3ccc(C(F)(F)F)cc3)c2O[C@H]1CN(C)Cc1ccc(Cl)c(Cl)c1	.	-3	107*
NC(=O)c1ccc(N2CCN(C(c3ccccc3)c3ccccc3)CC2)nc1	.	-3	109*
C[C@]12CC[C@@H]3c4ccc(O)cc4CC[C@H]3[C@@H]1C[C@@H](O)[C@@H]2O	3	.	-4
C[C@H](CO)N1C[C@H](C)[C@@H](CN(C)Cc2ccc(Oc3ccccc3)cc2)Oc2ccc(NC(=O)Nc3ccc4c(c3)OCO4)cc2C1=O	.	0	32
C[C@H](CO)N1C[C@H](C)[C@H](CN(C)Cc2ccc3c(c2)OCO3)Oc2ccc(NS(=O)(=O)c3ccc(Cl)cc3)cc2CC1=O	1	3	13
CC(O)c1nc2ccccc2n1CCOc1ccc(F)cc1 (stereo unspecified)	0	.	11
Cc1ccc(NC(=O)c2c(NC(=O)CN3CCOCC3)sc3c2CCC3)c(C)c1	0	-3	53
COc1cc(NC(=O)Cn2nc(C(F)(F)F)c(Cl)c2C)cc([N+](=O)[O-])c1	-3	-6	114*
C[C@@H]1CN([C@@H](C)CO)C(=O)c2cc(NC(=O)C3CCCCC3)ccc2O[C@H]1CN(C)Cc1ccc(Oc2ccccc2)cc1	1	-1	100*
COc1ccc(OC)c(S(=O)(=O)N(C)CC(=O)N2CCOCC2)c1	-2	3	-16
CC[C@H]1C(=O)CC2C3CCC4C[C@@H](O)[C@]5(O)C[C@]4(CO5)C3CC[C@@]21C (stereo partly specified)	2	.	.
O=C1NCc2c1c1c3ccccc3[nH]c1c1[nH]c3ccccc3c21	64*	-4	97*
C=C1C(=O)O[C@H]2C3=C(C)CCC[C@]3(C)C(=O)C[C@@H]12	1	-35	121*
SMILES	STK33 inh	PD-1 reversal	NOMO-1 viab
O=C(Oc1ccc(C=Nc2ccc(F)cc2)cc1)c1cccs1	.	-1	11
Cn1c(Cn2cc(C(F)(F)F)ccc2=O)n[nH]c1=S	-1	3	11
COC(=O)CSc1nc2sc3c(c2c(=O)n1Cc1ccccc1)CCCC3	-1	.	1
C=C1C(=O)OC2C3=C(C)C(=O)CC3C(C)CC(O)C12 (stereo unspecified)	-3	-4	57
CCCc1cc(=O)n2[nH]c(NCc3cccc([N+](=O)[O-])c3)nc2n1	5	.	-7
NC(=O)c1ccccc1NC(=O)COc1cccc2ccccc12	4	-1	15
Cc1ccccc1OCC1CN(CN(CC(C)C)CC(C)C)C(=O)O1 (stereo unspecified)	0	-1	21
CCCCCCCC1OC(=O)CCC(O)/C=C\C(O)C1O (stereo unspecified)	0	-3	43
C[C@@H]1CN([C@H](C)CO)C(=O)c2cccc(NC(=O)c3cnccn3)c2O[C@H]1CN(C)Cc1ccc(Cl)c(Cl)c1	.	-6	96*
COc1ccc(OC)c(S(=O)(=O)ON2C(=O)c3ccccc3C2=O)c1	-1	-15	119*
C[C@H]1CN([C@@H](C)CO)C(=O)Cc2cc(NC(=O)Cc3ccccc3)ccc2O[C@H]1CN(C)Cc1ccc(Oc2ccccc2)cc1	1	-2	59
O=CNCCc1c[nH]c2ccccc12	-1	2	1
COC1CC(O[C@H]2CC[C@]3(C)C4CC[C@@]5(C)C(=O)[C@]4(CC[C@@H]3C2)CC[C@@H]5C2=CC(=O)OC2)OC(C)C1OC1OC(COC2OC(CO)C(O)C(O)C2O)C(O)C(O)C1O (stereo partly specified)	1	1	111*
Cc1csc(NC(=O)CSc2nc(C34CC5CC(CC(C5)C3)C4)ccc2C#N)n1	.	1	105*
CS(=O)(=O)N(CC(=O)Nc1cc(C(F)(F)F)ccc1Cl)c1cccc([N+](=O)[O-])c1	-5	1	31
c1cncc(C2OCC3(CO2)COC(c2cccnc2)OC3)c1 (stereo unspecified)	.	0	-25
COC(=O)CCN(C(=O)c1ccc(OC(C)=O)cc1)c1ccccn1	1	.	104*
C[C@H](CO)N1C[C@H](C)[C@@H](CN(C)Cc2ccc(Cl)c(Cl)c2)Oc2ccc(NC(=O)Cc3cn(C)c4ccccc34)cc2C1=O	.	-2	61
COc1ccc(S(=O)(=O)N(CC(N)=O)c2ccc(C)cc2)cc1Br	7	-2	15
CCn1c(SCC(=O)Nc2cccc(OC)c2)nnc1-c1ccncc1	1	1	-5
CCc1ccccc1NC(=O)c1ccccc1S(=O)(=O)c1ccccc1[N+](=O)[O-]	-9	0	-6
CC1CCC(C(C)C)C(=O)/C1=C/c1ccc(N(C)C)cc1 (stereo unspecified)	.	-1	63
Cc1ccc(S(=O)(=O)NC2(C(F)(F)F)C(=O)N(Cc3ccco3)C3=C2C(=O)CC(C)(C)C3)cc1 (stereo unspecified)	2	.	13
CCOC(=O)c1c(NC(=O)c2ccc(Cn3cc(Cl)cn3)o2)sc2c1CCCCC2	-9	-2	36
C[C@@H]1CN([C@@H](C)CO)C(=O)c2cccc(NC(=O)CCCCCC(=O)Nc3ccccc3N)c2O[C@H]1CN(C)Cc1ccccc1	.	-2	122*

Screening results as filed in PubChem BioAssay.
